From PubChem
ELG1 DNA repair: ELG1-dependent DNA repair inhibition. 330,000 tested, 2.3% active. AID 504467. HEK293T ELG1-luciferase reporter, luminescence, 16 h; DNA damage induced by 5-fluorouridine. Potency, µM (titrated, usually from 46.1 µM), without a hit: top-dose activity change, negative = inhibition, hits mostly inhibitors; note: % is set by controls: 0 for no effect and ±100 for the full control effect; nearly all actives have a fitted effect of over 55% in size
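Luminescence from the luciferase reporter, measured 30 min after ONE-Glo reagent at room temperature, was the read-out. Beforehand, 2,000 cells per well were exposed for 16 hr at 37 °C to 5-fluorouridine together with compound or vehicle.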
Rab9 promoter act: Rab9 promoter activation. 320,000 tested, 2.8% active. Potency, µM (titrated, usually from 9.22 µM), for inactives: at the highest dose activation, negative = inhibition, usual class: activators. Huh7 Rab9 promoter-luciferase reporter, luminescence, 24 h; note: % of control where 0% means no effect; nearly all actives have a fitted effect of over 60% in size
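Cells were plated at 1500 per well in reduced-serum medium with 10% FBS and left 2 h. Compound in DMSO was then added for 24 h at 37 °C. Reporter signal was read by luminescence after 10 min with luciferase detection reagent.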
FLuc counter: firefly luciferase modulation, counter-screen for miR-21 project; P08659; purified FLuc, Km substrates, luminescence inhibition; Potency, µM (highest dose often 57.5 µM), without a hit: at the top dose activity change, negative = inhibition, actives largely listed as inhibitors; 360,000 tested, 6.9% active; AID 588342;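 note: plate controls were vehicle for no effect and reference inhibitor for full effect; nearly all actives have a fitted effect of over 55% in size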
Target sequence (P08659 whole entry, looked up): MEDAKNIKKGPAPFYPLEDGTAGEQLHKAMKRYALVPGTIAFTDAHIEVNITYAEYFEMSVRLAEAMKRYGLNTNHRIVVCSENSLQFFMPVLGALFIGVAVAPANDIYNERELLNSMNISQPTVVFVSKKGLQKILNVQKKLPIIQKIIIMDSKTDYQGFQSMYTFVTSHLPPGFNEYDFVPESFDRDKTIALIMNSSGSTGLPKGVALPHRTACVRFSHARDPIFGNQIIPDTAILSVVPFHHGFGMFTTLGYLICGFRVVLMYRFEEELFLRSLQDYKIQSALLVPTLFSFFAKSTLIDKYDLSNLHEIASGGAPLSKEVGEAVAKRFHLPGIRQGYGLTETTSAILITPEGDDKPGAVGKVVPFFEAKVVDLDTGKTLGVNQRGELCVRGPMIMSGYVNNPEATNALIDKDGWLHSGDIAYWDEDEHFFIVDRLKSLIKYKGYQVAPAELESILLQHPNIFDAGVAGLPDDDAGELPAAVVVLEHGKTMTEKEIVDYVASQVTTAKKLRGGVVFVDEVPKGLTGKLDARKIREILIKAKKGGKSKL
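Biochemical qHTS of compounds, final roughly 60 µM downward over six points, against 10 nM purified firefly luciferase using Km concentrations of substrates (10 uM D-luciferin, 10 uM ATP) in Tris acetate pH 7.5 buffer; luminescence output.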
NPC1 promoter act: activators of NPC1 promoter; Huh7 NPC1 promoter luciferase reporter, 24 h; Potency, µM (series often up to 9.22 µM), for inactives: at the top dose activation, most hits filed as activators; 320,000 tested, 2.4% active; note: % of control where 0% means no effect; nearly all actives have a fitted effect of over 60% in size
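Readout is luciferase luminescence, reflecting NPC1 promoter activation in stably transfected Huh7 cells after 24 h compound exposure at 37 °C in reduced-serum medium with 10% FBS.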
ELG1 genotox: genotoxicity induction in ELG1-luciferase HEK293T cells; HEK293T ELG1-luciferase reporter, luminescence, 16 h; Potency, µM (series often up to 46 µM), for the others: at the highest dose activity change, positive = activation, hits mostly activators; 330,000 tested, 1.3% active; AID 504466; note: % of control where 0% means no effect; nearly all actives have a fitted effect of over 60% in size
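Quantitative HTS format in 1536-well plates. HEK293T ELG1-luciferase reporter cells receive test compound and are incubated 16 hr at 37 °C, 5% CO2; ONE-Glo added, 30 min room temperature, then luminescence read.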
SMN2 splice enh: enhancers of SMN2 splice variant expression; HEK293 SMN2-luciferase splicing reporter, luminescence, 30-36 h; Potency, µM (doses to about 46.1 µM), for the others: at the top dose activity change, positive = activation, actives largely listed as activators; 210,000 tested, 2.8% active; note: % of control where 0% means no effect; nearly all actives have a fitted effect of over 55% in size
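HEK293 cells carry an SMN2 minigene-luciferase reporter in which exon 7 inclusion puts luciferase in frame. Cells were seeded at 2000 cells/well, attached for 10-12 hours, then exposed to compounds for 30-36 hours at 37C before ONE-Glo luminescence.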
* hit, by the source's call; ? = inconclusive; / = not tested or not shown; [ ] = remark or other dose. Only some compounds are listed: those with a hit (about 9.2% of all), similar ones and a draw of the others. Calls come from the whole dose curve; as a rule, active = well fitted curve in the direction sought with a large enough effect; inconclusive = small, poorly fitted or top-dose-only effect, or another doubt; inactive = no such curve, though single readings can be large; an effect the other way counts as inactive or inconclusive. Potency is the fitted concentration of half-maximal effect.

SMILES	ELG1 DNA repair	Rab9 promoter act	FLuc counter	NPC1 promoter act	ELG1 genotox	SMN2 splice enh
O=C(/C=C/NNC(=O)c1ccc(Br)cc1)c1ccccc1	?	-3%	?	-3%	?	-12%
CC(C)c1ccc(NC(=O)c2ccc(NS(C)(=O)=O)cc2)cc1	-12%	2%	6.7µM*	1%	0%	-6%
COC(=O)c1[nH]c2ccccc2c1NC(=O)CN1CCN(Cc2ccc3c(c2)OCO3)CC1	4.6µM*	-2%	1%	7%	-10%	13%
COCC(=O)Nc1ccc(C)c(Cl)c1	14%	1%	-5%	-1%	1%	-8%
O=C(NCC(c1cccnc1)N1CCN(c2ccccc2F)CC1)OCc1ccccc1 (stereo not given)	23µM*	-4%	-1%	1%	-20%	-73%
CCOc1ccc(NC(=O)/C(C#N)=C\c2ccc(-c3ccc(Cl)cc3)o2)cc1	/	/	-7%	/	/	-3%
CCC(C)NC(=O)CSc1nc2n[nH]c(C)c2c(=N)n1-c1ccc(C)c(Cl)c1 (stereo not given)	/	/	0%	/	/	/
COc1ccc(-c2cc3cc(OC)c(OC)cc3c(C)n2)cc1	7%	?	17µM*	?	3%	/
Cc1nc2c(oc3ccccc32)c(=O)o1	?	2%	21µM*	-2%	?	17%
Cc1[nH]c2ccccc2c1/C=N/Nc1nncn1N	?	?	2.1µM*	6%	?	20%
CC(=Nc1cccc(O)c1)c1sc2ccccc2c1O	?	?	1.7µM*	29%	1.6µM*	18µM*
O=C1OCCC1Sc1nnnn1-c1ccc(Cl)cc1 (stereo not given)	-16%	-2%	11µM*	-4%	0%	/
CCOC(=O)c1c(C)[nH]c(C(=O)COC(=O)c2ccc(O)cc2)c1C	14%	30%	-15%	16%	5%	/
Cc1ccc(OCC(=O)N/N=C/c2c[nH]c3ccccc23)c([N+](=O)[O-])c1	-11%	-3%	?	-2%	0%	-3%
COc1cccc(C(=O)Nc2ccccc2-c2nnc(-c3cccc(OC)c3)o2)c1	/	/	2.7µM*	/	/	3%
COc1cc(-c2nnc(-c3cccs3)o2)cc(OC)c1OC	?	6%	-1%	5%	6%	?
Cc1cccc2sc(N)nc12	/	/	/	/	/	-1%
CC(=O)Nc1ncc(Cc2cccc(Cl)c2)s1	17%	-9%	3%	-1%	13%	/
CCOCCCNC(=O)c1cnc2sc(N3CCCCCC3)nn2c1=O	/	/	0%	/	/	/
CC(=O)n1cc(N(C(=O)CCl)c2ccc(Cl)cc2)c2ccccc21	?	-57%	-1%	-40%	-19%	/
CCOc1ccc(/C=C(\C#N)C(=O)Nc2cccnc2)cc1	-5%	-2%	0%	0%	1%	-2%
COCCn1c(COc2ccc(OC)cc2)nc2ccccc21	?	?	-4%[2.3 µM]	18%	6%	17%
COc1cccc([C@@H]2Oc3ccc(Br)cc3C[C@H]2OC(=O)N[C@H]2CCCc3ccccc32)c1	/	/	/	/	/	0%
Cc1nn(-c2ccccc2)c(C)c1-c1cc(C(=O)N/N=C/c2ccc(O)cc2)[nH]n1	?	1%	21µM*	-1%	-6%	/
Nc1nc(NC(=O)c2cccs2)nn1-c1ccccc1	?	2.5µM*	17µM*	2.8µM*	?	11µM*
CCOC(=O)/C(C#N)=C/c1c[nH]c2ccccc12	?	25%	19µM*	-3%	8%	11%
CCOc1ccccc1C(=O)Nc1cc(-c2nc3cccnc3s2)ccc1C	/	/	9.5µM*	/	/	/
